Data published in PubChem BioAssay AID1159580 (chemical genetic matrix, 2015).
Where “and” joins values, the source holds several entries; their conditions need not be identical. Identical values can stand only once. Hit rate of the full screen: of about 5,500 compounds, about 2,000 (36%) were called active. Inconclusive results (about 18%) are left out. Rule as the data show it: active = normalized growth mostly below about 0.91 (no sharp cut-off); inconclusive = no clear call, values can overlap the other calls; inactive = mostly above about 0.92. The list shows a part of the results.

Assay: chemical genetic growth profiling, strain panel (AID 1159580);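 also: tested at 20 µM; growth read once vehicle control cultures reached saturation at 30 °C; 1 = growth at the plate median or of vehicle wells; lower values mean less growth of the strain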
Details: growth OD

Measured: normalized growth

CN(C)C(=O)C(CCN1CCC(O)(c2ccc(Cl)cc2)CC1)(c1ccccc1)c1ccccc1
inactive: S. cerevisiae deletion strains, locus YJR075W, strain HOC1, hits give low values 1.01 and 0.984 | S. cerevisiae deletion strains, locus YKL009W, strain mrt4, hits give low values 1.01 | S. cerevisiae deletion strains, locus YKL068W, hits give low values 1 | S. cerevisiae deletion strains, locus YKL085W, strain MDH1 (second series), hits give low values 1.01 | S. cerevisiae deletion strains, locus YKL085W, strain MDH1, hits give low values 1.01 | S. cerevisiae deletion strains, locus YKL160W, strain elf1, hits give low values 0.973 | S. cerevisiae deletion strains, locus YKL190W, strain CNB1, hits give low values 0.997 | S. cerevisiae deletion strains, locus YKR001C, strain vps1, hits give low values 1.01 | S. cerevisiae deletion strains, locus YKR026C, strain gcn3, hits give low values 0.997 | S. cerevisiae deletion strains, locus YKR091W, strain srl3, hits give low values 0.991 | S. cerevisiae deletion strains, locus YLL001W, strain dnm1, hits give low values 0.971 | S. cerevisiae deletion strains, locus YLL026W, hits give low values 0.987 | S. cerevisiae deletion strains, locus YLL041C, strain sdh2, hits give low values 1 | S. cerevisiae deletion strains, locus YLR027C, strain aat2, hits give low values 0.976 | S. cerevisiae deletion strains, locus YLR039C, strain RIC1, hits give low values 1.05 | S. cerevisiae deletion strains, locus YLR058C, strain SHM2, hits give low values 1 | S. cerevisiae deletion strains, locus YLR102C, strain apc9, hits give low values 1.01 | S. cerevisiae deletion strains, locus YLR113W, strain HOG1, hits give low values 0.988 | S. cerevisiae deletion strains, locus YLR221C, strain rsa3, hits give low values 1 | S. cerevisiae deletion strains, locus YLR258W, strain gsy2, hits give low values 0.995 | S. cerevisiae deletion strains, locus YLR262C, strain YPT6 (second series), hits give low values 1.03 | S. cerevisiae deletion strains, locus YLR262C, strain YPT6, hits give low values 0.991 | S. cerevisiae deletion strains, locus YLR268W, strain sec22, hits give low values 1.04 | S. cerevisiae deletion strains, locus YLR320W, strain mms22, hits give low values 0.932 | S. cerevisiae deletion strains, locus YLR330W, strain CHS5, hits give low values 0.993 | S. cerevisiae deletion strains, locus YLR342W, strain FKS1 (second series), hits give low values 0.946 | S. cerevisiae deletion strains, locus YLR342W, strain FKS1, hits give low values 0.955 | S. cerevisiae deletion strains, locus YLR357W, strain rsc2, hits give low values 0.994 | S. cerevisiae deletion strains, locus YLR370C, strain arc18, hits give low values 1 | S. cerevisiae deletion strains, locus YLR371W, strain rom2, hits give low values 1.01 | S. cerevisiae deletion strains, locus YLR384C, strain iki3, hits give low values 0.996 | S. cerevisiae deletion strains, locus YLR418C, strain cdc73, hits give low values 0.979 | S. cerevisiae deletion strains, locus YML016C, strain PPZ1, hits give low values 0.998 | S. cerevisiae deletion strains, locus YML032C, strain rad52, hits give low values 1.01 | S. cerevisiae deletion strains, locus YML120C, strain ndi1, hits give low values 0.993 | S. cerevisiae deletion strains, locus YML124C, strain tub3, hits give low values 1.01 | S. cerevisiae deletion strains, locus YMR058W, strain fet3, hits give low values 0.996 | S. cerevisiae deletion strains, locus YMR078C, strain ctf18, hits give low values 1.01 | S. cerevisiae deletion strains, locus YMR125W, strain sto1, hits give low values 1.02 | S. cerevisiae deletion strains, locus YMR129W, hits give low values 1 | S. cerevisiae deletion strains, locus YMR205C, strain PFK2, hits give low values 0.969 | S. cerevisiae deletion strains, locus YMR223W, strain ubp8, hits give low values 0.992 | S. cerevisiae deletion strains, locus YMR231W, strain pep5, hits give low values 0.985 | S. cerevisiae deletion strains, locus YMR263W, strain SAP30, hits give low values 1.01 and 0.992 | S. cerevisiae deletion strains, locus YMR307W, strain GAS1, hits give low values 0.941 and 0.992 | S. cerevisiae deletion strains, locus YNL067W, strain RPL9B, hits give low values 1.01 | S. cerevisiae deletion strains, locus YNL071W, strain lat1, hits give low values 0.975 | S. cerevisiae deletion strains, locus YNL128W, strain TEP1, hits give low values 1.01 | S. cerevisiae deletion strains, locus YNL153C, strain GIM3, hits give low values 1.01 | S. cerevisiae deletion strains, locus YNL175C, strain NOP13, hits give low values 1 | S. cerevisiae deletion strains, locus YNL183C, strain NPR1, hits give low values 0.939 | S. cerevisiae deletion strains, locus YNL197C, strain WHI3, hits give low values 0.987 | S. cerevisiae deletion strains, locus YNL209W, strain ssb2, hits give low values 1.01 | S. cerevisiae deletion strains, locus YNL224C, strain SQS1, hits give low values 1.04 | S. cerevisiae deletion strains, locus YNL233W, strain BNI4, hits give low values 1 | S. cerevisiae deletion strains, locus YNL248C, strain rpa49, hits give low values 0.988 | S. cerevisiae deletion strains, locus YNL250W, strain rad50, hits give low values 1.02 | S. cerevisiae deletion strains, locus YNL271C, strain bni1, hits give low values 1.02 | S. cerevisiae deletion strains, locus YNL298W, strain CLA4, hits give low values 1 | S. cerevisiae deletion strains, locus YNL307C, strain MCK1, hits give low values 0.994 | S. cerevisiae deletion strains, locus YNL322C, strain KRE1 (second series), hits give low values 0.993 | S. cerevisiae deletion strains, locus YNL322C, strain KRE1, hits give low values 1.01 | S. cerevisiae deletion strains, locus YNR049C, strain mso1, hits give low values 1 | S. cerevisiae deletion strains, locus YNR052C, strain pop2, hits give low values 1 | S. cerevisiae deletion strains, locus YOL006C, strain TOP1, hits give low values 1.01 | S. cerevisiae deletion strains, locus YOL012C, strain htz1 1.2 | S. cerevisiae deletion strains, locus YOL147C, strain pex11, hits give low values 1.01 | S. cerevisiae deletion strains, locus YOR001W, strain rrp6, hits give low values 0.982 | S. cerevisiae deletion strains, locus YOR061W, strain CKA2, hits give low values 0.995 | S. cerevisiae deletion strains, locus YOR069W, strain VPS5, hits give low values 1 | S. cerevisiae deletion strains, locus YOR070C, strain gyp1, hits give low values 0.996 | S. cerevisiae deletion strains, locus YOR080W, strain dia2, hits give low values 0.981 | S. cerevisiae deletion strains, locus YOR083W, strain WHI5 (second series), hits give low values 1.07 | S. cerevisiae deletion strains, locus YOR083W, strain WHI5, hits give low values 0.954 | S. cerevisiae deletion strains, locus YOR106W, strain vam3, hits give low values 1 | S. cerevisiae deletion strains, locus YOR136W, strain idh2, hits give low values 1 | S. cerevisiae deletion strains, locus YOR144C, strain elg1, hits give low values 1.01 | S. cerevisiae deletion strains, locus YOR184W, strain ser1, hits give low values 1.02 | S. cerevisiae deletion strains, locus YOR231W, strain MKK1, hits give low values 0.997 | S. cerevisiae deletion strains, locus YOR265W, strain rbl2, hits give low values 1 | S. cerevisiae deletion strains, locus YOR270C, strain vph1, hits give low values 0.996 | S. cerevisiae deletion strains, locus YOR290C, strain snf2, hits give low values 0.973 | S. cerevisiae deletion strains, locus YOR316C, strain cot1, hits give low values 1.01 | S. cerevisiae deletion strains, locus YPL051W, strain arl3, hits give low values 0.99 | S. cerevisiae deletion strains, locus YPL055C, strain LGE1, hits give low values 0.999 | S. cerevisiae deletion strains, locus YPL078C, strain atp4, hits give low values 0.971 | S. cerevisiae deletion strains, locus YPL106C, strain sse1, hits give low values 0.952 | S. cerevisiae deletion strains, locus YPL240C, strain hsp82, hits give low values 0.992 | S. cerevisiae deletion strains, locus YPL241C, strain CIN2, hits give low values 0.992 and 1 | S. cerevisiae deletion strains, locus YPL256C, strain CLN2, hits give low values 0.973 | S. cerevisiae deletion strains, locus YPR119W, strain clb2, hits give low values 1.01 | S. cerevisiae deletion strains, locus YPR141C, strain kar3, hits give low values 1.02 | S. cerevisiae deletion strains, locus YPR163C, strain tif3, hits give low values 1.03 | S. cerevisiae deletion strains, locus YPR167C, strain met16, hits give low values 1.01 | S. cerevisiae deletion strains, strain wtn01, hits give low values 1.02 | S. cerevisiae strains, strain wild type, hits give low values 0.993
